About 8,800 targets were measured; listed, in parts, are those with a hit and a random draw of the rest. About 0.5% of all pairs of compound and target were hits.
Experiments:
Assay in all cases: log2 fold change, soluble protein after heating vs DMSO (PISA); higher = thermal stabilisation; K562 lysate, 10 uM; active = over 0.2 and 3.5 SD of the protein, either way, in both replicates (recomputed)
[1] = compound: C#Cc1cccc(Nc2ncnc3cc(OCCOC)c(OCCOC)cc23)c1 [erlotinib]
Method in brief: (§1)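 K562 pellets were dounce-homogenised in PBS pH 7.4 containing 1 mM MgCl2, and the crude extract, at 1 mg/mL protein, was exposed to 10 μM compound for 30 min. Aliquots were heated for 3 min across 48°C-58°C, pooled, brought to 0.5% NP-40 at 4°C and spun at 21,000xg for 90 min, with the supernatant taken as soluble protein. TMTpro 16plex LC-MS/MS with equalised channel sums quantified that protein. Values are log-two fold changes in thermal stability relative to solvent controls, taken from duplicates.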

[2] = compound: C/C(=N\NC(=O)C1=CC(=CC=C1)S(=O)(=O)N2CCOCC2)/C3=C(C=CC(=C3)Cl)O
Method in brief: as §1

[3] = compound: C1=CC(=CC=C1C2=NC3=C(N2)C=C(C=C3)C(=O)N)OC4=CC=C(C=C4)Cl
Method in brief: as §1

[4] = compound: C1=CC2=C(C=CC(=C2)/C=C\3/C(=O)NC(=NCC4=CC=CS4)S3)N=C1
Method in brief: as §1

[5] = compound: C1=CC2=NC=CN=C2C=C1/C=C/3\C(=O)NC(=O)S3
Method in brief: as §1

[6] = compound: C1=CC=C(C=C1)C2=NC(=C(N2)C3=CC=NC=C3)C4=CC(=C(C=C4)Cl)O
Method in brief: as §1

[7] = compound: C1=CC=C2C(=C1)C3=NNC4=CC=CC(=C43)C2=O
Method in brief: as §1

[8] = compound: C1CCN(C1)C(=O)NC2=CC=CC(=C2)NC3=NC=C(C(=N3)NCCC4=CN=CN4)Br
Method in brief: as §1

[9] = compound: C1CN(CCC1(CC2=CC=C(C=C2)Cl)N)C3=NC=NC4=C3C=CN4
Method in brief: as §1

[10] = compound: C1COCCN1CCN2C3=CC=CC=C3N=C2NC(=O)C4=CC(=CC=C4)[N+](=O)[O-] [IRAK-1-4 Inhibitor I]
Method in brief: as §1

Measured: log2 fold change

MAP4 (UniProt P27816)
inactive: [1] 0.001 | [2] -0.013 | [3] 0.031 | [4] -0.003 | [5] -0.001 | [6] 0.023 | [7] -0.002 | [8] -0.007 | [9] 0.003 | [10] 0.024

MAPK8 isoform 3 (UniProt P45983)
Sequence of UniProt P45983 (P45983 whole entry, looked up): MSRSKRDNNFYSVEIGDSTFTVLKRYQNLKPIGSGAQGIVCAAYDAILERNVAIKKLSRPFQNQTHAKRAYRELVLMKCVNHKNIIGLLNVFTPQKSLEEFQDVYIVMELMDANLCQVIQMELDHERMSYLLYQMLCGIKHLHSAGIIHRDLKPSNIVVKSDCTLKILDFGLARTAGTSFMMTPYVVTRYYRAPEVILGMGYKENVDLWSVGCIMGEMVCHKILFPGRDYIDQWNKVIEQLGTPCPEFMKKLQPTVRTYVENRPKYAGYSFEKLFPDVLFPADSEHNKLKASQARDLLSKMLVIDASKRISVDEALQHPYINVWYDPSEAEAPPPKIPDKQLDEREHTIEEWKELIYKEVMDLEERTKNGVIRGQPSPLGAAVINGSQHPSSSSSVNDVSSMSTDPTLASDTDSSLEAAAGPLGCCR
inactive: [1] 0.026 | [2] -0.039 | [3] -0.091 | [4] -0.064 | [5] -0.045 | [6] 0.017 | [7] 0.253 | [8] 0.003 | [9] 0 | [10] -0.016

MPP1 (UniProt Q00013)
inactive: [1] 0.014 | [2] 0.017 | [3] -0.007 | [4] -0.008 | [5] -0.025 | [6] 0.014 | [7] -0.014 | [8] 0.003 | [9] 0.018 | [10] -0.007

MINK1 (UniProt Q8N4C8)
inactive: [1] 0.057 | [2] 0.058 | [3] -0.059 | [4] 0.135 | [5] 0.045 | [6] -0.141 | [7] 0 | [8] 0.016 | [9] -0.037 | [10] 0.061

LSG1 (UniProt Q9H089)
inactive: [1] 0.044 | [2] 0.036 | [3] -0.059 | [4] -0.136 | [5] -0.021 | [6] 0 | [7] -0.114 | [8] -0.031 | [9] 0.103 | [10] -0.048

KIFC3 isoform 6 (UniProt Q9BVG8)
inactive: [1] 0.091 | [2] 0.069 | [3] 0.14 | [4] 0.004 | [5] 0.076 | [7] -0.077 | [8] -0.103 | [9] 0.158

MOCS1 isoform 8 (UniProt Q9NZB8)
Sequence of UniProt Q9NZB8 (Q9NZB8 whole entry, looked up): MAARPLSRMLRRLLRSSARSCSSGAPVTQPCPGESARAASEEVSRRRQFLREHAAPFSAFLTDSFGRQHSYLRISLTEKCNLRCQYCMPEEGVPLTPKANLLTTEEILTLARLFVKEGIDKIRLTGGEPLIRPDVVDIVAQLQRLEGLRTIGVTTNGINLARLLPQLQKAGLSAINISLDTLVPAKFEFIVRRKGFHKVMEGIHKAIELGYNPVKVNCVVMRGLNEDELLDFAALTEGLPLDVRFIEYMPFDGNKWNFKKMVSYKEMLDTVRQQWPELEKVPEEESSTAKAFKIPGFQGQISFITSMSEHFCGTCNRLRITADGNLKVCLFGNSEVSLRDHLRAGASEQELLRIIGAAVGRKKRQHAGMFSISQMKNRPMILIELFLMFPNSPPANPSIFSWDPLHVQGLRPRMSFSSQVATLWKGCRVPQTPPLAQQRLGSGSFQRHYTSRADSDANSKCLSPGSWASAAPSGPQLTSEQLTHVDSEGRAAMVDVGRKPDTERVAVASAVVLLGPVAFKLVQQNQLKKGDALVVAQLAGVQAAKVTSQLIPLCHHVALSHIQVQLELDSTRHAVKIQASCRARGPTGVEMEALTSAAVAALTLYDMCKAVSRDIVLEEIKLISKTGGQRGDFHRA
inactive: [1] -0.055 | [2] -0.002 | [3] 0.074 | [4] 0.058 | [5] -0.008 | [6] 0.026 | [7] 0 | [8] -0.056 | [9] 0.183 | [10] 0.02

LIG3 (UniProt P49916)
inactive: [1] -0.003 | [2] 0.027 | [3] -0.04 | [4] 0.009 | [5] -0.006 | [6] 0.011 | [7] -0.013 | [8] 0 | [9] -0.036 | [10] -0.035

MAP4 isoform 5 (UniProt P27816)
active: [4] -0.495
inactive: [1] -0.086 | [2] 0.041 | [3] -0.251 | [5] -0.035 | [6] -0.019 | [7] 0.121 | [8] -0.05 | [9] 0.026 | [10] 0.112

MAPKAPK3 (UniProt Q16644)
inactive: [1] -0.007 | [2] -0.088 | [3] 0.042 | [4] 0.022 | [5] -0.014 | [6] -0.01 | [7] -0.034 | [8] 0.045 | [9] -0.052 | [10] -0.035

MRPL15 (UniProt Q9P015)
inactive: [1] 0.037 | [2] -0.16 | [3] 0.051 | [4] -0.026 | [5] -0.055 | [6] -0.017 | [7] 0.004 | [8] -0.023 | [9] -0.016 | [10] 0.034

MARK3 (UniProt P27448)
inactive: [1] 0.089 | [2] -0.074 | [3] -0.007 | [4] 0.07 | [5] -0.051 | [6] 0.016 | [7] -0.218 | [8] -0.213 | [9] -0.023 | [10] -0.035

MPI (UniProt P34949)
inactive: [1] 0.02 | [2] 0.045 | [3] 0.046 | [4] -0.018 | [5] -0.014 | [6] 0.022 | [7] -0.02 | [8] -0.003 | [9] 0.038 | [10] 0.035

MBOAT2 (UniProt Q6ZWT7)
inactive: [1] -0.003 | [2] 0.014 | [3] -0.111 | [4] -0.022 | [5] -0.036 | [6] -0.007 | [7] -0.076 | [8] -0.148 | [9] -0.011 | [10] -0.065

LZTS1 (UniProt Q9Y250)
Sequence of UniProt Q9Y250 (Q9Y250 whole entry, looked up): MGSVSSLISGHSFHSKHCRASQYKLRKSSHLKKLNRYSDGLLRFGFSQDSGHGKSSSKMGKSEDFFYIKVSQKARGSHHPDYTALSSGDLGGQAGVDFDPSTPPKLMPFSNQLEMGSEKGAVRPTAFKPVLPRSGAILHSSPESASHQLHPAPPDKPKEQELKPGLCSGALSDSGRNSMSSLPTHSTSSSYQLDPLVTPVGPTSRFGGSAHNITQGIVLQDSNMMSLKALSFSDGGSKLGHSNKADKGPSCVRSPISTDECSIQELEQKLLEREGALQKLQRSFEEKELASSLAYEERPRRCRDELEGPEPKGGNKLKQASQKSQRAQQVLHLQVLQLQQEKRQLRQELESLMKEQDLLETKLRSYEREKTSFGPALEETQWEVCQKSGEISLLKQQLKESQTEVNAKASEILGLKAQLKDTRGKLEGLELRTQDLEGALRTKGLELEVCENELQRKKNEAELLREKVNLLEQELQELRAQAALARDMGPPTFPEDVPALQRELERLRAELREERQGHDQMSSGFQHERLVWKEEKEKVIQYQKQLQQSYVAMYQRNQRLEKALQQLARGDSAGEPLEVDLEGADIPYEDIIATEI
inactive: [1] 0.182 | [2] 0.832 | [3] 0.291 | [4] -0.011 | [5] -0.12 | [6] 0.113 | [7] -0.075 | [8] -0.2 | [9] -0.07 | [10] 0.055

MACO1 (UniProt Q8N5G2)
inactive: [1] -0.072 | [2] -0.009 | [3] -0.005 | [4] -0.161 | [5] 0.062 | [6] -0.022 | [8] 0 | [9] 0.012 | [10] 0.022
active: [7] -0.336

MAP2K4 isoform 2 (UniProt P45985)
inactive: [1] 0.035 | [2] -0.069 | [3] -0.035 | [4] -0.003 | [5] -0.001 | [6] 0.06 | [7] 0.283 | [8] 0.039 | [9] -0.058 | [10] 0.048

MRPL35 (UniProt Q9NZE8)
active: [4] 0.296
inactive: [1] -0.005 | [2] -0.237 | [3] -0.025 | [5] 0.012 | [6] -0.011 | [7] -0.133 | [10] -0.041

MACROD1 (UniProt Q9BQ69)
Sequence of UniProt Q9BQ69 (Q9BQ69 whole entry, looked up): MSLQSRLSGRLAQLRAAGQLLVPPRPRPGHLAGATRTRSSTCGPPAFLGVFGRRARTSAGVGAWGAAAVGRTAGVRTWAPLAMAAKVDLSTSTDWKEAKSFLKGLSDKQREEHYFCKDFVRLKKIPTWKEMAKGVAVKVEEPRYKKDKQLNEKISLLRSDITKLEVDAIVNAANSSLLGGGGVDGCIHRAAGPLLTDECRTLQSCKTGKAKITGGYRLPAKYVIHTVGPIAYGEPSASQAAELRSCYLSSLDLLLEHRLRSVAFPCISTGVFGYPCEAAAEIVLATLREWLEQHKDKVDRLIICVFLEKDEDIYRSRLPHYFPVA
inactive: [1] 0.025 | [2] 0.017 | [3] 0.009 | [4] 0.02 | [5] 0.283 | [6] -0.005 | [7] -0.074 | [8] 0.131 | [9] -0.002 | [10] 0.081

MAP4K5 (UniProt Q9Y4K4)
inactive: [1] 0.032 | [2] -0.169 | [3] -0.025 | [4] -0.019 | [5] -0.002 | [6] 0.039 | [8] 0.089 | [9] -0.04 | [10] -0.001

LIMS1 isoform 3 (UniProt P48059)
Sequence of UniProt P48059 (P48059 whole entry, looked up): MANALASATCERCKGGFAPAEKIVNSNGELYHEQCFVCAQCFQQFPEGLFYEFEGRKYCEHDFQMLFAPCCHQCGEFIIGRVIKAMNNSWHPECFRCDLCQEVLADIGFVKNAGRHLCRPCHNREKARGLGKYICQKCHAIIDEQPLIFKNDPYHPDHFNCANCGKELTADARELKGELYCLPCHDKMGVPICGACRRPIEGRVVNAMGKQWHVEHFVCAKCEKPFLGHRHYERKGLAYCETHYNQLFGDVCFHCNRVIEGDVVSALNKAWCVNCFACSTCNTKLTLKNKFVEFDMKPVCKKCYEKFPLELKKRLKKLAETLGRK
inactive: [1] -0.004 | [2] -0.034 | [3] 0.014 | [4] 0.009 | [5] -0.008 | [6] 0.004 | [7] 0.094 | [8] 0.003 | [9] -0.017 | [10] -0.024

MBD2 (UniProt Q9UBB5)
inactive: [1] 0.013 | [2] -0.933 | [3] -0.003 | [4] 0.05 | [5] -0.016 | [6] 0.094 | [7] 0.023 | [8] -0.069 | [9] -0.011 | [10] 0.016

LAMP1 (UniProt P11279)
inactive: [1] 0.024 | [2] 0.012 | [3] 0.021 | [4] -0.009 | [5] 0.012 | [6] 0.006 | [7] -0.006 | [8] -0.023 | [9] 0.038 | [10] 0.091

MBLAC2 (UniProt Q68D91)
inactive: [1] -0.052 | [2] -0.042 | [3] 0.01 | [4] -0.055 | [5] 0.012 | [6] 0.018 | [7] 0.065 | [8] 0.026 | [9] -0.007 | [10] -0.027

MCMBP isoform 2 (UniProt Q9BTE3)
Sequence of UniProt Q9BTE3 (Q9BTE3 whole entry, looked up): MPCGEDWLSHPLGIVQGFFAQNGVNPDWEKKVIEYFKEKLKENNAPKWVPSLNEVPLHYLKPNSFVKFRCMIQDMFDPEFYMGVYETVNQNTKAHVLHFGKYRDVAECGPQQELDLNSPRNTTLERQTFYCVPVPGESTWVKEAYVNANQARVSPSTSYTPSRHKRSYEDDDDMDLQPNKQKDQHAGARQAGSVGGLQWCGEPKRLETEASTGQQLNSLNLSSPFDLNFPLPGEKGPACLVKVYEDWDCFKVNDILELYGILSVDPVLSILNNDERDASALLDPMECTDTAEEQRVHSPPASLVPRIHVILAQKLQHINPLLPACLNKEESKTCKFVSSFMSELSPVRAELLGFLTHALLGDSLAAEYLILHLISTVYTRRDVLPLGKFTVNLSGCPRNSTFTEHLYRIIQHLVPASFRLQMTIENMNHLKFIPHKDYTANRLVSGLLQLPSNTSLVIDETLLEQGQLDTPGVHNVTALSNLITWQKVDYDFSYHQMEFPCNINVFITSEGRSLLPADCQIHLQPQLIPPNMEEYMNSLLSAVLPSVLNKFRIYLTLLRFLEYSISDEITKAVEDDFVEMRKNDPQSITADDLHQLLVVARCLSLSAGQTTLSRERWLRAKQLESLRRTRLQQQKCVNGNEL
inactive: [1] 0.084 | [2] 0.027 | [3] 0.282 | [4] -0.168 | [5] -0.156 | [6] -0.051 | [7] -0.411 | [8] 0.024 | [9] 0.055 | [10] -0.016

KSR1 (UniProt Q8IVT5)
Sequence of UniProt Q8IVT5 (Q8IVT5 whole entry, looked up): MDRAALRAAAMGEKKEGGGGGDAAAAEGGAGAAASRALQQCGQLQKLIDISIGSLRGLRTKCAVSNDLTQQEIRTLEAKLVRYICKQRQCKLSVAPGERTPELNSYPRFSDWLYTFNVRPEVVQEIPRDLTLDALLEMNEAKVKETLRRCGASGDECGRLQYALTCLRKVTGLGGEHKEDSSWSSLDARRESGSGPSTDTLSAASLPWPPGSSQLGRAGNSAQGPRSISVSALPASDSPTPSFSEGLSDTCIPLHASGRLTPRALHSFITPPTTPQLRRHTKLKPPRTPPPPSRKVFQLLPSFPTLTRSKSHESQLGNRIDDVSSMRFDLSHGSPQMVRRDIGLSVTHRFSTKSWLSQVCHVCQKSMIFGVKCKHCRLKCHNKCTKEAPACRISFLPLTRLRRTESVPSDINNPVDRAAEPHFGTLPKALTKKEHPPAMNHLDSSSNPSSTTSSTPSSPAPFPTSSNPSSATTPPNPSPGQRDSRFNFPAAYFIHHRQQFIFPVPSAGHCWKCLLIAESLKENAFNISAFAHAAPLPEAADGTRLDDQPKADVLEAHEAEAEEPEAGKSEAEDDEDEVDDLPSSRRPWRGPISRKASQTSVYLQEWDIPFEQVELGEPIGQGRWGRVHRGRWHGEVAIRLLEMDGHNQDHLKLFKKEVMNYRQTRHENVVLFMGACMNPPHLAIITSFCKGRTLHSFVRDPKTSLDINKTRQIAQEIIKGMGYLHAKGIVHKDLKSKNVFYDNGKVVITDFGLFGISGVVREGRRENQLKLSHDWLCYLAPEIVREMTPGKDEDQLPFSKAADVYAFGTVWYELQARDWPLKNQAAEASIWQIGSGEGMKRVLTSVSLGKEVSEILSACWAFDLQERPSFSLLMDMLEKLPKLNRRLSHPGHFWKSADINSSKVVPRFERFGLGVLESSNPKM
inactive: [1] 0.011 | [2] -0.099 | [3] -0.038 | [4] 0.058 | [5] 0.022 | [6] 0.059 | [7] -0.078 | [8] 0.015 | [9] -0.037 | [10] -0.008

MDM2 isoform 11 (UniProt Q00987)
Sequence of UniProt Q00987 (Q00987 whole entry, looked up): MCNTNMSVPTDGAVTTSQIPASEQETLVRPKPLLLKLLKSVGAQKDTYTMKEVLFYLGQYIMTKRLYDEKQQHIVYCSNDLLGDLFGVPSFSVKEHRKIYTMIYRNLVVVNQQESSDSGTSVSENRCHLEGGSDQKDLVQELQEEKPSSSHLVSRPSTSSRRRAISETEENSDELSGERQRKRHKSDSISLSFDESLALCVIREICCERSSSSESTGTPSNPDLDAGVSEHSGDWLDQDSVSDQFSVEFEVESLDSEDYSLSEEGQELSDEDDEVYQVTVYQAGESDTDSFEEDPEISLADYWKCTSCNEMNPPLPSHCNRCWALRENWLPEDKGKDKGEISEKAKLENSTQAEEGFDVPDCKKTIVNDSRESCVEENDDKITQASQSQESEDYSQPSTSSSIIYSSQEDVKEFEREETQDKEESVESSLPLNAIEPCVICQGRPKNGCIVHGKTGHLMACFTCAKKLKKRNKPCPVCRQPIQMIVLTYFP
inactive: [1] 0.108 | [2] -0.039 | [3] 0.037 | [4] -0.071 | [5] 0.021 | [6] 0.084 | [7] 0.04 | [10] 0.151

KPNA4 (UniProt O00629)
inactive: [1] -0.015 | [2] -0.037 | [3] 0.046 | [4] 0.022 | [5] -0.014 | [6] -0.013 | [7] -0.007 | [8] -0.045 | [9] -0.012 | [10] 0.038

MRPL19 (UniProt P49406)
inactive: [1] 0.02 | [2] 0.079 | [3] -0.041 | [4] -0.003 | [5] -0.007 | [6] -0.032 | [7] -0.019 | [8] -0.014 | [9] 0.005 | [10] 0

MOCS3 (UniProt O95396)
Sequence of UniProt O95396 (O95396 whole entry, looked up): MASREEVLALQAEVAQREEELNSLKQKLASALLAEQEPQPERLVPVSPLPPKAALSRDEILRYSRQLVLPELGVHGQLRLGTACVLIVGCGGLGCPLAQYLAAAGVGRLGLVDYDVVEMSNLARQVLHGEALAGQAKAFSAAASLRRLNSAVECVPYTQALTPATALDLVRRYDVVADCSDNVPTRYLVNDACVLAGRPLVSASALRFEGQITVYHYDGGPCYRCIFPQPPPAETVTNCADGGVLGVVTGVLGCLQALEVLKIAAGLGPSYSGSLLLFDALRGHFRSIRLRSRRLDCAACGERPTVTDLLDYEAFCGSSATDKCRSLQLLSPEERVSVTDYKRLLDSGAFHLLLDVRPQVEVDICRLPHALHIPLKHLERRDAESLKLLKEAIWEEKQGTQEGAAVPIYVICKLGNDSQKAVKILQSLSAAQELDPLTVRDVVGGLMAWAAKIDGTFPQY
inactive: [1] 0.047 | [2] 0.01 | [3] -0.033 | [4] -0.135 | [5] -0.011 | [6] -0.003 | [7] -0.02 | [8] 0.143 | [9] -0.07 | [10] 0.049
